The nature of assay [1]: NCI Yeast Anticancer Drug Screen. Data for the rad50 strain (AID 155).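 Note: 0% = growth of vehicle-only cultures of the same strain.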 The settings on record: S. cerevisiae rad50 strain growth inhibition, hits give high values. The procedure, abridged:
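Cells are treated with compound, grown, and their growth is then scored against vehicle-only cultures of the same repair-deficient yeast strain.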

Assay [2] is described as follows: NCI Yeast Anticancer Drug Screen. Data for the mec2-1 strain (AID 157). The settings on record: S. cerevisiae mec2-1 strain, hits give high values. The procedure, abridged:
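Growth inhibition is read against vehicle-treated controls after compound exposure of the mec2-1 yeast strain, which is defective in DNA damage repair or cell cycle control.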

Assay [3] is described as follows: NCI Yeast Anticancer Drug Screen. Data for the sgs1 mgt1 strain (AID 161).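 Note: 0% = growth of cultures given vehicle only.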 The settings on record: S. cerevisiae sgs1 mgt1 strain, hits give high values. In outline: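 Yeast cells carrying a defined DNA-repair defect were exposed to test compounds. Growth inhibition was measured relative to vehicle-treated controls.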
Assay [4] in a line: NCI Yeast Anticancer Drug Screen. Data for the cln2 rad14 strain (AID 165).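 Note: 0% = growth equal to vehicle treated cultures.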 The settings on record: S. cerevisiae cln2 rad14 strain, hits give high values. In outline:
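Growth inhibition, relative to vehicle-treated controls, is the read-out. The test organism is a yeast strain with defined genetic alterations, cln2 rad14.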

The nature of assay [5]: NCI Yeast Anticancer Drug Screen. Data for the bub3 strain (AID 167). To be noted: S. cerevisiae bub3 mutant strain, hits give high values. The procedure, abridged: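 Part of a panel of yeast mutants defective in DNA damage repair or cell cycle regulation. Each strain is grown with compound, and inhibition is calculated relative to solvent-treated cultures.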
The nature of assay [6]: NCI Yeast Anticancer Drug Screen. Data for the mlh1 rad18 strain (AID 175). The settings on record: S. cerevisiae mlh1 rad18 strain growth inhibition, hits give high values. The procedure, abridged:
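Cells of a genetically altered yeast strain, deficient in DNA damage repair, were treated with compound. Their growth was then compared with that of vehicle-treated cultures to give inhibition.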

Where [7] appears, read: at 5.0 µM (retest, dose inferred, filed as 0.5).
The mark [8] stands for this setting: at 50.0 µM (retest, dose inferred, filed as 5.0).

The panel holds about 79,000 compounds, 15% with a hit somewhere; the sample as a whole holds those more often. A number with no mark means an inactive call. Calls of active or inactive are those of the source. Cut-off read from the data, not from the text of the source: active = growth inhibition above about 70%; inactive = the rest.

As to `CS(=O)(=O)OCCN(CCOS(C)(=O)=O)c1ccc(C=Nc2ccc(-c3csc(-c4ccc(Br)cc4)n3)cc2)c(Cl)c1`, the growth inhibition in assay [1] (setting [7]) was 0%; in assay [1] (setting [8]), 71% (active); in assay [1] (at 50.0 µM), 71.7% (active); in assay [2] (setting [7]), -4%; in assay [2] (setting [8]), 51%; in assay [2] (at 50.0 µM), 56.2%. Further, the growth inhibition in assay [3] (setting [7]) is 1%; in assay [3] (setting [8]), 83% (active); in assay [3] (at 50.0 µM) it was 92.3% (active); in assay [4] (setting [7]), -10%; in assay [4] (setting [8]), 68%; in assay [4] (at 50.0 µM) it was 46.3%. Also, the growth inhibition in assay [5] (setting [7]) is 3%; in assay [5] (setting [8]) it was 87% (active); in assay [5] (at 50.0 µM), 80.1% (active); in assay [6] (setting [7]), 0%; in assay [6] (setting [8]) it was 76% (active); in assay [6] (at 50.0 µM) it was 90.7% (active).

Turning to `CCCCCCCCNC(=O)C(Cl)Cl`, the growth inhibition in assay [1] (setting [7]) is 3%; in assay [1] (setting [8]), 17%; in assay [1] (at 50.0 µM), -6.1%; in assay [2] (setting [7]), -27%; in assay [2] (setting [8]) it was 11%; in assay [2] (at 50.0 µM), 2.6%. For the same compound, the growth inhibition in assay [3] (setting [7]) is 0%; in assay [3] (setting [8]) it was 10%; in assay [3] (at 50.0 µM), 40%; in assay [4] (setting [7]) it was 12%; in assay [4] (setting [8]) it was -11%; in assay [4] (at 50.0 µM), -10.6%. Further, the growth inhibition was 37% in assay [5] (setting [7]); 84% (active) in assay [5] (setting [8]); 70.4% (active) in assay [5] (at 50.0 µM); 4% in assay [6] (setting [7]); 17% in assay [6] (setting [8]); -3.2% in assay [6] (at 50.0 µM).

Turning to `Fc1ccc(NC(=S)SCc2ccc(Cl)c(Cl)c2)cc1`, the growth inhibition in assay [1] (setting [7]) was 4%; in assay [1] (setting [8]), 92% (active); in assay [1] (at 50.0 µM), 98.1% (active); in assay [2] (setting [7]), 3%; in assay [2] (setting [8]), 91% (active); in assay [2] (at 50.0 µM), 99% (active). The growth inhibition in assay [3] (setting [7]) is 0%; in assay [3] (setting [8]), 97% (active); in assay [3] (at 50.0 µM), 98.8% (active); in assay [4] (setting [7]), -3%; in assay [4] (setting [8]) it was 92% (active); in assay [4] (at 50.0 µM), 98.3% (active). Also, the growth inhibition is 3% in assay [5] (setting [7]); 90% (active) in assay [5] (setting [8]); 98.2% (active) in assay [5] (at 50.0 µM); 0% in assay [6] (setting [7]); 94% (active) in assay [6] (setting [8]); 98.8% (active) in assay [6] (at 50.0 µM).

Take `COc1ccc(C(c2cc3c(cc2O)OCO3)N2CCOCC2)c(OC)c1OC` (stereo not given): the growth inhibition was 4% in assay [1] (setting [7]); 96% (active) in assay [1] (setting [8]); 95.5% (active) in assay [1] (at 50.0 µM); 4% in assay [2] (setting [7]); 97% (active) in assay [2] (setting [8]); 99.6% (active) in assay [2] (at 50.0 µM). Also, the growth inhibition in assay [3] (setting [7]) is 0%; in assay [3] (setting [8]), 74% (active); in assay [3] (at 50.0 µM), 62.9%; in assay [4] (setting [7]) it was -6%; in assay [4] (setting [8]), 63%; in assay [4] (at 50.0 µM) it was 24.4%. For the same compound, the growth inhibition in assay [5] (setting [7]) is 0%; in assay [5] (setting [8]), 87% (active); in assay [5] (at 50.0 µM), 98.7% (active); in assay [6] (setting [7]), 2%; in assay [6] (setting [8]) it was 63%; in assay [6] (at 50.0 µM), 83% (active).

As for `CC(C)(C)OC(=O)CSC#N`, the growth inhibition is 11% in assay [1] (setting [7]); 93% (active) in assay [1] (setting [8]); 67.3% in assay [1] (at 50.0 µM); 16% in assay [2] (setting [7]); 95% (active) in assay [2] (setting [8]); 66.2% in assay [2] (at 50.0 µM). Also, the growth inhibition in assay [3] (setting [7]) was 9%; in assay [3] (setting [8]) it was 96% (active); in assay [3] (at 50.0 µM), 90.5% (active); in assay [4] (setting [7]), 8%; in assay [4] (setting [8]), 39%; in assay [4] (at 50.0 µM), 3.75%. Further, the growth inhibition in assay [5] (setting [7]) is 12%; in assay [5] (setting [8]), 94% (active); in assay [5] (at 50.0 µM), 69.2%; in assay [6] (setting [7]) it was 15%; in assay [6] (setting [8]) it was 92% (active); in assay [6] (at 50.0 µM), 55.5%.

As for `N#Cc1ccc2nc3ccc(N)cc3nc2c1`, the growth inhibition is -22% in assay [1] (setting [7]); 96% (active) in assay [1] (setting [8]); 79.2% (active) in assay [1] (at 50.0 µM); 4% in assay [2] (setting [7]); 76% (active) in assay [2] (setting [8]); 39.1% in assay [2] (at 50.0 µM). The growth inhibition in assay [3] (setting [7]) was -18%; in assay [3] (setting [8]), 86% (active); in assay [3] (at 50.0 µM), 20.1%; in assay [4] (setting [7]), -6%; in assay [4] (setting [8]), 82% (active); in assay [4] (at 50.0 µM) it was 10.6%. Besides, the growth inhibition in assay [5] (setting [7]) was -13%; in assay [5] (setting [8]), 82% (active); in assay [5] (at 50.0 µM) it was 43.3%; in assay [6] (setting [7]) it was -5%; in assay [6] (setting [8]), 96% (active); in assay [6] (at 50.0 µM) it was 48%.

With `O=C1C=CC(=O)N1c1ccc(Br)c(Cl)c1`, the growth inhibition was 101% (active) in assay [1] (setting [7]); 100% (active) in assay [1] (setting [8]); 68.7% in assay [1] (at 50.0 µM); 100% (active) in assay [2] (setting [7]); 100% (active) in assay [2] (setting [8]); 87.8% (active) in assay [2] (at 50.0 µM). Also, the growth inhibition in assay [3] (setting [7]) is 21%; in assay [3] (setting [8]), 100% (active); in assay [3] (at 50.0 µM) it was 80.3% (active); in assay [4] (setting [7]), 46%; in assay [4] (setting [8]), 100% (active); in assay [4] (at 50.0 µM), 24.2%. The growth inhibition is 37% in assay [5] (setting [7]); 100% (active) in assay [5] (setting [8]); 66.6% in assay [5] (at 50.0 µM); 100% (active) in assay [6] (setting [7]); 100% (active) in assay [6] (setting [8]); 63.7% in assay [6] (at 50.0 µM).

Take `Cc1c(-c2ccccc2)ccnc1/C=N/NC(=S)Nc1ccccc1`: the growth inhibition in assay [1] (setting [7]) was 1%; in assay [1] (setting [8]), 39%; in assay [1] (at 50.0 µM), 89.2% (active); in assay [2] (setting [7]), 1%; in assay [2] (setting [8]), 31%; in assay [2] (at 50.0 µM) it was 94% (active). Further, the growth inhibition in assay [3] (setting [7]) is 4%; in assay [3] (setting [8]) it was 88% (active); in assay [3] (at 50.0 µM), 95.1% (active); in assay [4] (setting [7]), 1%; in assay [4] (setting [8]), 23%; in assay [4] (at 50.0 µM), 92.1% (active). In addition, the growth inhibition in assay [5] (setting [7]) is -2%; in assay [5] (setting [8]), 49%; in assay [5] (at 50.0 µM), 95.7% (active); in assay [6] (setting [7]), -5%; in assay [6] (setting [8]), 59%; in assay [6] (at 50.0 µM) it was 93.8% (active).

In the case of `COc1cc(C(c2cc3c(cc2O)OCO3)N2CCOCC2)ccc1O` (stereo not given), the growth inhibition in assay [1] (setting [7]) is 2%; in assay [1] (setting [8]) it was 25%; in assay [1] (at 50.0 µM) it was 44.8%; in assay [2] (setting [7]), -4%; in assay [2] (setting [8]) it was 46%; in assay [2] (at 50.0 µM), 57.5%. Further, the growth inhibition in assay [3] (setting [7]) was -2%; in assay [3] (setting [8]) it was 27%; in assay [3] (at 50.0 µM), 73% (active); in assay [4] (setting [7]), 1%; in assay [4] (setting [8]), 3%; in assay [4] (at 50.0 µM), 47.6%. The growth inhibition in assay [5] (setting [7]) is -4%; in assay [5] (setting [8]), 25%; in assay [5] (at 50.0 µM), 42.9%; in assay [6] (setting [7]), -5%; in assay [6] (setting [8]), 34%; in assay [6] (at 50.0 µM) it was 50.5%.

Regarding `CCCCCCCCCCCCCCCCNC(C)c1ccccc1` (stereo not given), the growth inhibition in assay [1] (setting [7]) is 0%; in assay [1] (setting [8]), -3%; in assay [1] (at 50.0 µM) it was 98.1% (active); in assay [2] (setting [7]), -1%; in assay [2] (setting [8]), 9%; in assay [2] (at 50.0 µM), 98.7% (active). Further, the growth inhibition in assay [3] (setting [7]) was 6%; in assay [3] (setting [8]) it was 4%; in assay [3] (at 50.0 µM) it was 99% (active); in assay [4] (setting [7]), -9%; in assay [4] (setting [8]) it was -4%; in assay [4] (at 50.0 µM), 97.5% (active). Further, the growth inhibition in assay [5] (setting [7]) is -6%; in assay [5] (setting [8]), -6%; in assay [5] (at 50.0 µM), 99% (active); in assay [6] (setting [7]), -2%; in assay [6] (setting [8]), 9%; in assay [6] (at 50.0 µM), 98.3% (active).

For the origin of these results see PubChem BioAssay (NCI).
